# High-throughput results (PubChem BioAssay)
# H9c2 protect: myocardial damage modulation in H9c2 cells; protection from H2O2 cell death, % at 20 µM; actives 0.63% (n = 360,000); H9c2 cardiomyocytes, H2O2 injury protection, ATPLite, 2 h;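 active = compounds giving at least 50% protection of heart cells from peroxide-induced death in the single-dose screen, raw or plate-pattern-corrected value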;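 also: 0% = DMSO wells with peroxide and 100% = DMSO wells without peroxide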
# ALR inh: blocks human ALR sulfhydryl oxidase activity; P55789; purified ALR, DTT oxidation, H2O2 HRP-luminol luminescence; inhibition, % (test concentration not listed); actives 3.8% (n = 290,000);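 active = mean replicate inhibition above about 79%, with every replicate also reaching it, limit read from the data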
# Target sequence (P55789 whole entry, looked up): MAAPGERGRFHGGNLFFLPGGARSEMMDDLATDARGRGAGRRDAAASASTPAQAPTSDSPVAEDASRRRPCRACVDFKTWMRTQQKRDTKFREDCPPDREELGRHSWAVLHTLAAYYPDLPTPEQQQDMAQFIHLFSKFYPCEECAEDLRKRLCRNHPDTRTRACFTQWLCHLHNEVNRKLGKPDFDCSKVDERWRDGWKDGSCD
# PfM18AAP inh: PfM18AAP enzyme inhibition; recombinant PfM18AAP, H-Glu-NHMec fluorogenic cleavage; inhibition, % at 7.35 µM; actives 1.2% (n = 290,000); AID 1822;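 active = inhibition above the campaign mean inhibition over all tested compounds plus 3 SD, cut at about 28% in these data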;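 also: 0% = plate median of test compound wells and 100% = 2 mM ZnCl2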
# PfGluPho inh: PfG6PD (Plasmodium falciparum) enzyme inhibition | AID 504690 | actives 0.78% (n = 350,000) | PfGluPho enzyme, NADPH resazurin-diaphorase fluorescence | inhibition, % at 20 µM;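 active = inhibition reaching at least a set limit at 20 µM in the primary screen, cut at about 59% in these data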;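 also: 0% = DMSO wells with substrate and 100% = DMSO wells lacking glucose-6-phosphate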
# PHOSPHO1 inh: inhibitors of human PHOSPHO1 phosphatase | actives 1.1% (n = 290,000) | recombinant PHOSPHO1, absorbance phosphatase assay | inhibition, % at 13.3 µM; in the data active = inhibition above about 60%
# Target sequence (Q8TCT1 whole entry, looked up): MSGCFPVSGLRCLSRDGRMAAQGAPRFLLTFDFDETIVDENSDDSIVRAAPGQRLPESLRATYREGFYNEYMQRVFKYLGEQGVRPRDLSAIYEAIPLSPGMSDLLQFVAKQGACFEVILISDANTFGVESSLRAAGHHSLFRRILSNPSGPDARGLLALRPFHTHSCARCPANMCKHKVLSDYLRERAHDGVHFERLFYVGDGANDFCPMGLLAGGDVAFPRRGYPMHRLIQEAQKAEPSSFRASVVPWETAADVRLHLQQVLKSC
# * hit, by the source's call; nt = not tested or not shown. Compounds with a hit are over-represented: about 5.6% of the library has one in this group of screens.
SMILES,H9c2 protect,ALR inh,PfM18AAP inh,PfGluPho inh,PHOSPHO1 inh
O=C(NC1(C(F)(F)F)Oc2ccc(Cl)cc2O1)N1CCC2(CC1)OCCO2 (configuration not stated),78*,99*,98*,7,21
Cc1oc(-c2ccc(Cl)cc2)nc1CS(=O)CC(=O)N1CCC2(CC1)OCCO2 (configuration not stated),2,99*,8,-7,-84
CC1CN=C(Nc2ccc(N(C)C)cc2)S1 (configuration not stated),-1,89*,2,11,21
Cc1[nH]c2ccccc2c1CCN,1,16,-5,-1,nt
CCN1C(=O)NC(=O)/C(=C\c2cn(CC(=O)O)c3ccccc23)C1=O,nt,6,-17,nt,20
C[C@]12CCC3C(CC[C@H]4C[C@H](O)CC[C@]34C)C1C[C@@H](O)[C@H]2O (some centres not stated),-4,nt,nt,2,nt
O=C1Nc2ccccc2C(c2ccccc2)=NC1O (configuration not stated),1,1,0,-10,15
S=C(NCCc1ccccc1)N1Cc2ccccc2-n2nncc2C1,-14,nt,nt,13,nt
O=c1[nH]c(=S)[nH]c(O)c1N=Nc1ccc(S(=O)(=O)N2CCOCC2)cc1,-5,95*,12,1,36
C[C@H](CO)N1C[C@H](C)[C@@H](CN(C)C(=O)Oc2ccc3ccccc3c2)OCc2cn(nn2)CCCC1=O,-2,nt,nt,-6,nt
Cc1[nH]c2ccccc2c1/C=N/O,-1,96*,-8,0,-9
CCC(c1nnnn1C1CCCCC1)N1CCC2(CC1)C(=O)NCN2c1ccccc1 (configuration not stated),10,nt,nt,nt,nt
CN=C(SCc1cc2c(cc1Cl)OCO2)c1c(O)n(C)c(=O)n(C)c1=O,-14,101*,11,-1,23
O=C1NC(=O)C(=Cc2coc3ccccc3c2=O)C(=O)N1,2,14,8,20,-2
CN1/C(=C\C=C2C(=O)NC(=S)NC2=O)C(C)(C)c2ccccc21,2,nt,6,-7,-20
Cc1ccc(S(=O)(=O)N2Cc3cc(N4CCOCC4)ccc3-n3nncc3C2)cc1,6,nt,nt,nt,nt
Cc1nc2ccccc2c(=O)n1-c1ccc(Br)cn1,1,-3,-5,1,36
COc1ccc2c(c1OC)C(=O)OC2c1c(O)n(C2CCCCC2)c(=O)[nH]c1=O (configuration not stated),18,96*,0,-3,1
O=C(NC(=S)N1CC1)c1ccccc1,-2,nt,nt,-8,nt
CCC1CN1P(=O)(N1CCCC1)N1CC1CC (configuration not stated),0,nt,nt,6,nt
CC(C)c1onc(C(=O)N2CCC3(CC2)OCCO3)c1[N+](=O)[O-],1,1,9,-5,64*
O=c1oc2ccccc2c(O)c1[C@H]1c2ccc(O)cc2Oc2c1c(=O)oc1ccccc21,0,98*,4,-6,8
CCCCNS(=O)(=O)c1ccc(OCC(=O)N2CCN(Cc3ccc4c(c3)OCO4)CC2)cc1,-8,1,5,0,61*
C[n+]1c(-c2ccccc2)c2cc(N)ccc2c2ccc(N)cc21,-22,99*,34*,52,25
CCCNS(=O)(=O)c1ccc(OCC(=O)N2CCN(Cc3ccccc3)CC2)cc1,0,-1,-3,-22,-10
SMILES,H9c2 protect,ALR inh,PfM18AAP inh,PfGluPho inh,PHOSPHO1 inh
O=C(c1cc(Cl)cc(Cl)c1)N1Cc2ccccc2-n2nncc2C1,2,nt,nt,4,nt
O=C1NC(=O)N(c2ccccc2)C(=O)/C1=C\c1ccc([N+](=O)[O-])s1,nt,-3,7,81*,-136
CCN(CC)c1ccc(/C=C2\C(=O)NC(=O)N(Cc3ccco3)C2=O)cc1,12,nt,12,26,-12
O=c1[nH]c(=S)[nH]c(O)c1N=Nc1cccc(S(=O)(=O)N2CCOCC2)c1,-5,11,21,-10,-23
CC12C=CC(=O)CC1CCC1C2CCC2(C)C(O)C(O)CC12 (configuration not stated),118*,nt,nt,10,nt
COc1ccc(OC)c(N2C(=O)NC(=O)/C(=C\c3ccc([N+](=O)[O-])s3)C2=O)c1,-14,nt,-5,51,-124
C[C@]12CCC3C(CC[C@H]4C[C@H](O)CC[C@]34C)C1C[C@@H](O)[C@@H]2O (some centres not stated),-2,-2,nt,0,nt
Cn1c(O)c(C(=N)COc2ccccc2)c(=O)n(C)c1=O,0,0,-1,1,-26
Fc1cccc(-c2ccc3c(c2)CN(C(=S)NCCc2ccccc2)Cc2cnnn2-3)c1,-3,nt,nt,nt,nt
CN1C(=O)NC(=O)/C(=C/c2ccc([N+](=O)[O-])o2)C1=O,nt,-70,20,42,17
C[C@]1(O)CCC2C3CC[C@H]4C[C@@H](OC(=O)[C@@H](N)CCCCN)CC[C@]4(C)C3CC[C@@]21C (some centres not stated),5,nt,nt,-3,nt
NC(=S)N/N=C/c1coc2ccccc2c1=O,-3,-1,29*,-7,-1
Cc1ccc(N2C(=O)NC(=O)/C(=C\c3cccn3C(C)(C)C)C2=O)cc1,2,54,-12,-1,60*
COc1c(O)cc2c(c1OC)-c1ccc(SC)c(=O)cc1C(NC(C)=O)CC2 (configuration not stated),14,nt,nt,23,nt
CN1C(=O)c2ccccc2NC(=O)[C@]12O[C@@H]2c1ccccc1,0,98*,4,-15,8
COc1ccc(N2CCN(C(CNC(=O)Oc3ccccc3)c3cccnc3)CC2)cc1 (configuration not stated),14,85*,1,7,-24
O=C1NC(=S)NC(=O)C12C(c1ccccc1)NC(=S)NC2c1ccccc1 (configuration not stated),6,34,1,-11,5
Cc1cc(/C=C2\C(=O)NC(=O)N(c3ccccc3F)C2=O)c(C)n1-c1cc(C(=O)O)cc(C(=O)O)c1,3,9,30*,-4,24
CCCCn1c(NS(=O)(=O)c2ccccc2)c(C(=O)OCC)c2nc3ccccc3nc21,-10,5,12,9,83*
COc1ccc(-n2nnnc2C(c2cccs2)N2CCC(n3c(=O)[nH]c4ccccc43)CC2)cc1 (configuration not stated),42,nt,nt,nt,nt
COc1cccc(-c2nc(CS(=O)CC(=O)N3CCC4(CC3)OCCO4)c(C)o2)c1 (configuration not stated),-1,nt,1,-10,46
CC1(C)OC(c2ccccc2)=C/C(=C/C=C2C(=O)NC(=S)NC2=O)O1,nt,88*,10,26,25
NNC(=O)c1ccc(O)cc1,-1,95*,nt,-8,nt
Cc1cccc(C)c1-n1nnnc1C(C1CC1)N1CCC2(CC1)C(=O)NCN2c1ccccc1 (configuration not stated),13,nt,nt,nt,nt
O=C(Cc1ccc(N(CCCl)CCCl)cc1)NC(Cc1ccc(Cl)cc1)C(=O)O (configuration not stated),3,98*,-2,-32,29
C=C1C(=O)OC2CC3(C)OC3C3OC3C3=CC(OC3=O)C12 (configuration not stated),-15,nt,nt,nt,nt
N#CC(C#N)=Cc1ccc(O)c(O)c1,41,98*,nt,-28,nt
O=c1[nH]c(=O)n(Cc2ccc(F)cc2)c(O)c1/C=N/Nc1ccccc1,2,99*,9,9,-45
C/C(O)=C(\C#N)C(=O)Nc1cc(Br)ccc1Br,-8,97*,nt,-23,nt
